Assay results taken from PubChem BioAssay AID1159580 (chemical genetic matrix, 2015).
The campaign covered roughly 5,500 compounds. About 2,000 (36%) were called active. Roughly 18% stayed inconclusive and do not appear here. No stated cut-off is given here; in the data, active means normalized growth mostly below about 0.91 (no sharp cut-off); inconclusive means no clear call, values can overlap the other calls; inactive means mostly above about 0.92. The list shows a part of the results.

Experiment: chemical genetic growth profiling, strain panel (AID 1159580);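 further: tested at 20 µM; growth read once vehicle control cultures reached saturation at 30 °C; 1 = growth at the plate median or of vehicle wells; lower values mean less growth of the strain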
Conditions: growth OD
[1] = S. cerevisiae deletion strains, locus YGR078C, strain PAC10, hits give low values
[2] = S. cerevisiae deletion strains, locus YNL153C, strain GIM3, hits give low values
[3] = S. cerevisiae deletion strains, locus YAL013W, strain DEP1, hits give low values
[4] = S. cerevisiae deletion strains, locus YBR229C, strain ROT2, hits give low values
[5] = S. cerevisiae deletion strains, locus YDL101C, strain DUN1, hits give low values
[6] = S. cerevisiae deletion strains, locus YDR150W, strain NUM1, hits give low values
[7] = S. cerevisiae deletion strains, locus YEL061C, strain CIN8, hits give low values
[8] = S. cerevisiae deletion strains, locus YHR030C, strain SLT2, hits give low values
[9] = S. cerevisiae deletion strains, locus YHR087W, strain rtc3, hits give low values
[10] = S. cerevisiae deletion strains, locus YJR043C, strain POL32, hits give low values
[11] = S. cerevisiae deletion strains, locus YJR075W, strain HOC1, hits give low values
[12] = S. cerevisiae deletion strains, locus YLR039C, strain RIC1, hits give low values
[13] = S. cerevisiae deletion strains, locus YLR058C, strain SHM2 (second series), hits give low values
[14] = S. cerevisiae deletion strains, locus YLR085C, strain ARP6, hits give low values
[15] = S. cerevisiae deletion strains, locus YLR262C, strain YPT6, hits give low values
[16] = S. cerevisiae deletion strains, locus YML094W, strain GIM5, hits give low values
[17] = S. cerevisiae deletion strains, locus YMR219W, strain ESC1, hits give low values
[18] = S. cerevisiae deletion strains, locus YMR263W, strain SAP30, hits give low values
[19] = S. cerevisiae deletion strains, locus YNL298W, strain CLA4 (second series), hits give low values
[20] = S. cerevisiae deletion strains, locus YNL322C, strain KRE1, hits give low values
[21] = S. cerevisiae deletion strains, locus YNR030W, strain Alg12, hits give low values
[22] = S. cerevisiae deletion strains, locus YOL006C, strain TOP1, hits give low values
[23] = S. cerevisiae deletion strains, locus YPL055C, strain LGE1, hits give low values
[24] = S. cerevisiae deletion strains, locus YPL241C, strain CIN2, hits give low values
[25] = S. cerevisiae deletion strains, locus YPR135W, strain CTF4, hits give low values
[26] = S. cerevisiae deletion strains, locus YCL061C, strain MRC1, hits give low values
[27] = S. cerevisiae deletion strains, locus YKL190W, strain CNB1, hits give low values
[28] = S. cerevisiae deletion strains, locus YNL128W, strain TEP1, hits give low values
[29] = S. cerevisiae strains, strain wild type, hits give low values

Measured: normalized growth

COc1cc([C@@H]2c3cc4c(cc3[C@H](O)C3COC(=O)[C@@H]32)OCO4)cc(OC)c1OC (stereo partly drawn)
inactive: S. cerevisiae deletion strains, locus YAL040C, strain CLN3, hits give low values 1.06 | S. cerevisiae deletion strains, locus YCL061C, strain MRC1 (second series), hits give low values 0.999 | S. cerevisiae deletion strains, locus YDR363W, strain ESC2, hits give low values 1 | S. cerevisiae deletion strains, locus YER002W, strain NOP16, hits give low values 1.02 | [1] 1.02 | [2] 1.04 | S. cerevisiae deletion strains, locus YNL175C, strain NOP13, hits give low values 1.02 | S. cerevisiae deletion strains, locus YNL197C, strain WHI3, hits give low values 1 | S. cerevisiae deletion strains, locus YNL224C, strain SQS1, hits give low values 1 | S. cerevisiae deletion strains, locus YOR083W, strain WHI5 (second series), hits give low values 1

CC(=N/O)/C(C)=C/c1ccc(Cl)cc1
inactive: [6] 0.847
active: [3] 0.8 | [4] 0.822 | [5] 0.835 | [7] 0.648 | [1] 0.752 | S. cerevisiae deletion strains, locus YGR229C, strain SMI1, hits give low values 0.898 | [8] 0.165 | [9] 0.785 | [10] 0.824 | [11] 0.521 | [12] 0.327 | [13] 0.848 | [14] 0.164 | [15] 0.311 | [16] 0.712 | [17] 0.855 | [18] 0.837 | [2] 0.852 | [19] 0.441 | [20] 0.885 | [21] 0.555 | [22] 0.305 | [23] 0.56 | [24] 0.502 | [25] 0.231

C/C(=N/O)c1ccn(S(=O)(=O)c2ccc(Cl)cc2)c1
inactive: [3] 0.998 | [4] 1.02 | [26] 1.05 | [5] 1.03 | S. cerevisiae deletion strains, locus YDL134C, strain PPH21, hits give low values 1 | [6] 0.891 | [7] 0.983 | [1] 1.01 | [8] 1.02 | [9] 0.992 | [10] 1.05 | [11] 1.02 | [27] 0.995 | [12] 1.04 | [13] 0.978 | [14] 0.99 | [15] 1.04 | [16] 1.02 | [17] 0.996 | [18] 0.998 | [28] 1 | [2] 1.05 | [19] 1.02 | [20] 0.983 | [21] 1 | [23] 0.989 | [24] 1 | [25] 1.06 | [29] 1.01

O=C(O)C1=C(CSc2nnnn2CS(=O)(=O)O)CS[C@@H]2C(NC(=O)[C@H](O)c3ccccc3)C(=O)N12 (stereo partly drawn)
inactive: S. cerevisiae deletion strains, locus YAL021C, strain ccr4, hits give low values 0.955 | S. cerevisiae deletion strains, locus YAL026C, strain drs2, hits give low values 0.965 | S. cerevisiae deletion strains, locus YAL030W, strain snc1, hits give low values 0.993 | S. cerevisiae deletion strains, locus YBL061C, strain skt5, hits give low values 0.989 | S. cerevisiae deletion strains, locus YBR009C, strain hhf1, hits give low values 0.993 | S. cerevisiae deletion strains, locus YBR023C, strain chs3, hits give low values 0.988 | S. cerevisiae deletion strains, locus YBR171W, strain sec66, hits give low values 0.978 | S. cerevisiae deletion strains, locus YBR231C, strain swc5, hits give low values 0.987 | S. cerevisiae deletion strains, locus YBR279W, strain paf1, hits give low values 0.99 | S. cerevisiae deletion strains, locus YCL011C, strain gbp2, hits give low values 0.963 | S. cerevisiae deletion strains, locus YCL016C, strain dcc1, hits give low values 0.987 | [26] 0.971 | S. cerevisiae deletion strains, locus YCL069W, strain vba3, hits give low values 0.978 | S. cerevisiae deletion strains, locus YCR088W, strain abp1, hits give low values 0.968 | S. cerevisiae deletion strains, locus YDL005C, strain med2, hits give low values 0.98 | S. cerevisiae deletion strains, locus YDL040C, strain nat1, hits give low values 0.989 | S. cerevisiae deletion strains, locus YDR001C, strain nth1, hits give low values 0.978 | S. cerevisiae deletion strains, locus YDR069C, strain doa4, hits give low values 0.982 | S. cerevisiae deletion strains, locus YDR137W, strain rgp1, hits give low values 0.928 | S. cerevisiae deletion strains, locus YDR159W, strain sac3, hits give low values 0.966 | S. cerevisiae deletion strains, locus YDR195W, strain ref2 0.971 | S. cerevisiae deletion strains, locus YDR297W, strain sur2, hits give low values 0.985 | S. cerevisiae deletion strains, locus YDR334W, strain swr1, hits give low values 0.95 | S. cerevisiae deletion strains, locus YDR335W, strain msn5, hits give low values 0.963 | S. cerevisiae deletion strains, locus YDR392W, strain spt3, hits give low values 0.956 | S. cerevisiae deletion strains, locus YEL003W, strain gim4, hits give low values 0.969 | S. cerevisiae deletion strains, locus YEL037C, strain rad23, hits give low values 0.963 | S. cerevisiae deletion strains, locus YEL061C, strain CIN8 (second series), hits give low values 0.972 | S. cerevisiae deletion strains, locus YER015W, strain faa2, hits give low values 0.986 | S. cerevisiae deletion strains, locus YER016W, strain bim1, hits give low values 0.978 | S. cerevisiae deletion strains, locus YER111C, strain swi4, hits give low values 0.981 | S. cerevisiae deletion strains, locus YER155C, strain BEM2 (second series), hits give low values 0.989 | S. cerevisiae deletion strains, locus YFR010W, strain ubp6, hits give low values 0.964 | S. cerevisiae deletion strains, locus YGL167C, strain pmr1, hits give low values 0.987 | S. cerevisiae deletion strains, locus YGL173C, strain kem1, hits give low values 0.983 | S. cerevisiae deletion strains, locus YGL227W, strain vid30, hits give low values 0.994 | S. cerevisiae deletion strains, locus YGL240W, strain doc1, hits give low values 1.01 | S. cerevisiae deletion strains, locus YGL253W, strain hxk2, hits give low values 0.991 | S. cerevisiae deletion strains, locus YHR013C, strain ard1, hits give low values 0.963 | S. cerevisiae deletion strains, locus YHR027C, strain rpn1, hits give low values 0.975 | [8] 1 | S. cerevisiae deletion strains, locus YHR079C, strain IRE1, hits give low values 1.03 | S. cerevisiae deletion strains, locus YHR142W, strain chs7, hits give low values 0.948 | S. cerevisiae deletion strains, locus YJL092W, strain hpr5, hits give low values 0.97 | S. cerevisiae deletion strains, locus YJL095W, strain BCK1 (second series), hits give low values 0.994 | S. cerevisiae deletion strains, locus YJL095W, strain BCK1, hits give low values 1.01 | S. cerevisiae deletion strains, locus YJL115W, strain asf1, hits give low values 0.968 | S. cerevisiae deletion strains, locus YJL129C, strain trk1, hits give low values 0.961 | S. cerevisiae deletion strains, locus YJL154C, strain vps35, hits give low values 0.989 | S. cerevisiae deletion strains, locus YJL164C, strain tpk1, hits give low values 0.982 | S. cerevisiae deletion strains, locus YJL166W, strain qcr8, hits give low values 0.99 | S. cerevisiae deletion strains, locus YJL187C, strain SWE1, hits give low values 0.991 | S. cerevisiae deletion strains, locus YJR066W, strain TOR1, hits give low values 0.945 | S. cerevisiae deletion strains, locus YKL160W, strain elf1, hits give low values 0.974 | S. cerevisiae deletion strains, locus YKR026C, strain gcn3, hits give low values 0.972 | S. cerevisiae deletion strains, locus YKR091W, strain srl3, hits give low values 0.989 | S. cerevisiae deletion strains, locus YLL001W, strain dnm1, hits give low values 0.965 | S. cerevisiae deletion strains, locus YLL026W, hits give low values 0.991 | S. cerevisiae deletion strains, locus YLL041C, strain sdh2, hits give low values 0.982 | S. cerevisiae deletion strains, locus YLR027C, strain aat2, hits give low values 0.984 | S. cerevisiae deletion strains, locus YLR113W, strain HOG1, hits give low values 1.04 | S. cerevisiae deletion strains, locus YLR221C, strain rsa3, hits give low values 0.975 | S. cerevisiae deletion strains, locus YLR258W, strain gsy2, hits give low values 0.995 | S. cerevisiae deletion strains, locus YLR262C, strain YPT6 (second series), hits give low values 0.98 | S. cerevisiae deletion strains, locus YLR320W, strain mms22, hits give low values 0.995 | S. cerevisiae deletion strains, locus YLR342W, strain FKS1, hits give low values 0.982 | S. cerevisiae deletion strains, locus YLR357W, strain rsc2, hits give low values 1 | S. cerevisiae deletion strains, locus YLR370C, strain arc18, hits give low values 0.971 | S. cerevisiae deletion strains, locus YLR384C, strain iki3, hits give low values 0.987 | S. cerevisiae deletion strains, locus YML120C, strain ndi1, hits give low values 0.958 | S. cerevisiae deletion strains, locus YMR058W, strain fet3, hits give low values 0.97 | S. cerevisiae deletion strains, locus YMR125W, strain sto1, hits give low values 0.993 | S. cerevisiae deletion strains, locus YMR129W, hits give low values 0.975 | S. cerevisiae deletion strains, locus YMR205C, strain PFK2, hits give low values 1.01 | S. cerevisiae deletion strains, locus YMR231W, strain pep5, hits give low values 0.984 | S. cerevisiae deletion strains, locus YNL071W, strain lat1, hits give low values 0.992 | S. cerevisiae deletion strains, locus YNL183C, strain NPR1, hits give low values 0.952 | S. cerevisiae deletion strains, locus YNL209W, strain ssb2, hits give low values 0.982 | S. cerevisiae deletion strains, locus YNL248C, strain rpa49, hits give low values 0.947 | S. cerevisiae deletion strains, locus YNL322C, strain KRE1 (second series), hits give low values 0.977 | S. cerevisiae deletion strains, locus YNR049C, strain mso1, hits give low values 0.983 | S. cerevisiae deletion strains, locus YOR001W, strain rrp6, hits give low values 0.942 | S. cerevisiae deletion strains, locus YOR070C, strain gyp1, hits give low values 0.993 | S. cerevisiae deletion strains, locus YOR080W, strain dia2, hits give low values 0.981 | S. cerevisiae deletion strains, locus YOR083W, strain WHI5, hits give low values 0.972 | S. cerevisiae deletion strains, locus YOR106W, strain vam3, hits give low values 0.971 | S. cerevisiae deletion strains, locus YOR231W, strain MKK1, hits give low values 1.01 | S. cerevisiae deletion strains, locus YOR265W, strain rbl2, hits give low values 0.991 | S. cerevisiae deletion strains, locus YOR270C, strain vph1, hits give low values 0.964 | S. cerevisiae deletion strains, locus YOR290C, strain snf2, hits give low values 0.979 | S. cerevisiae deletion strains, locus YPL051W, strain arl3, hits give low values 0.998 | S. cerevisiae deletion strains, locus YPL078C, strain atp4, hits give low values 0.966 | S. cerevisiae deletion strains, locus YPL106C, strain sse1, hits give low values 0.961 | S. cerevisiae deletion strains, locus YPL240C, strain hsp82, hits give low values 0.971 | S. cerevisiae deletion strains, locus YPL256C, strain CLN2, hits give low values 1.04

Cc1c(C)c(C)c(S(=O)(=O)Nc2ccccc2N)c(C)c1C
inactive: [3] 1.01 | [4] 0.993 | [5] 1.04 | [6] 1.02 | [7] 0.959 | [1] 1.01 | [8] 1.01 | [9] 0.989 | [10] 1.03 | [11] 1.01 | [27] 0.994 | [12] 0.988 | [13] 0.975 | [14] 0.988 | [15] 0.981 | [16] 1 | [17] 0.999 | [18] 1.01 | [28] 0.978 | [2] 1.04 | [19] 0.982 | [20] 0.996 | [21] 0.966 | [22] 1.02 | [23] 0.991 | [24] 0.974 | [25] 1.06 | [29] 0.975
